The whole screen tested about 5,500 compounds, of which about 2,000 (36%) were called active. Not shown: some 18% with an inconclusive outcome. No stated cut-off is given here; in the data, active means normalized growth mostly below about 0.91 (no sharp cut-off); inconclusive means no clear call, values can overlap the other calls; inactive means mostly above about 0.92. The list shows a part of the results.
Test: chemical genetic growth profiling, strain panel (AID 1159580);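 further: tested at 20 µM; growth read once vehicle control cultures reached saturation at 30 °C; 1 = growth at the plate median or of vehicle wells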
Details: growth OD

Measured: normalized growth

NS(=O)(=O)c1cc2c(cc1Cl)NC(CSCc1ccccc1)=NS2(=O)=O
inactive: S. cerevisiae deletion strains, locus YJR075W, strain HOC1, stronger effect = lower value 0.971 | S. cerevisiae deletion strains, locus YKL009W, strain mrt4, stronger effect = lower value 0.99 | S. cerevisiae deletion strains, locus YKL068W, stronger effect = lower value 0.988 | S. cerevisiae deletion strains, locus YKL085W, strain MDH1 (second series), stronger effect = lower value 0.998 | S. cerevisiae deletion strains, locus YKL085W, strain MDH1, stronger effect = lower value 0.998 | S. cerevisiae deletion strains, locus YKL160W, strain elf1, stronger effect = lower value 1.01 | S. cerevisiae deletion strains, locus YKL190W, strain CNB1, stronger effect = lower value 0.987 | S. cerevisiae deletion strains, locus YKR001C, strain vps1, stronger effect = lower value 0.982 | S. cerevisiae deletion strains, locus YKR026C, strain gcn3, stronger effect = lower value 1.02 | S. cerevisiae deletion strains, locus YKR091W, strain srl3, stronger effect = lower value 1.02 | S. cerevisiae deletion strains, locus YLL001W, strain dnm1, stronger effect = lower value 1.03 | S. cerevisiae deletion strains, locus YLL026W, stronger effect = lower value 1.02 | S. cerevisiae deletion strains, locus YLL041C, strain sdh2, stronger effect = lower value 1.02 | S. cerevisiae deletion strains, locus YLR027C, strain aat2, stronger effect = lower value 1.02 | S. cerevisiae deletion strains, locus YLR039C, strain RIC1, stronger effect = lower value 1.05 | S. cerevisiae deletion strains, locus YLR058C, strain SHM2, stronger effect = lower value 0.982 | S. cerevisiae deletion strains, locus YLR102C, strain apc9, stronger effect = lower value 0.986 | S. cerevisiae deletion strains, locus YLR113W, strain HOG1, stronger effect = lower value 0.97 | S. cerevisiae deletion strains, locus YLR221C, strain rsa3, stronger effect = lower value 1.02 | S. cerevisiae deletion strains, locus YLR258W, strain gsy2, stronger effect = lower value 0.994 | S. cerevisiae deletion strains, locus YLR262C, strain YPT6 (second series), stronger effect = lower value 1.05 | S. cerevisiae deletion strains, locus YLR262C, strain YPT6, stronger effect = lower value 1.04 | S. cerevisiae deletion strains, locus YLR268W, strain sec22, stronger effect = lower value 0.992 | S. cerevisiae deletion strains, locus YLR320W, strain mms22, stronger effect = lower value 0.976 | S. cerevisiae deletion strains, locus YLR330W, strain CHS5, stronger effect = lower value 0.987 | S. cerevisiae deletion strains, locus YLR342W, strain FKS1 (second series), stronger effect = lower value 1.01 | S. cerevisiae deletion strains, locus YLR342W, strain FKS1, stronger effect = lower value 1.02 | S. cerevisiae deletion strains, locus YLR357W, strain rsc2, stronger effect = lower value 1.02 | S. cerevisiae deletion strains, locus YLR370C, strain arc18, stronger effect = lower value 1.01 | S. cerevisiae deletion strains, locus YLR371W, strain rom2, stronger effect = lower value 0.974 | S. cerevisiae deletion strains, locus YLR384C, strain iki3, stronger effect = lower value 1.02 | S. cerevisiae deletion strains, locus YLR418C, strain cdc73, stronger effect = lower value 0.994 | S. cerevisiae deletion strains, locus YML016C, strain PPZ1, stronger effect = lower value 0.987 | S. cerevisiae deletion strains, locus YML032C, strain rad52, stronger effect = lower value 0.995 | S. cerevisiae deletion strains, locus YML120C, strain ndi1, stronger effect = lower value 1.04 | S. cerevisiae deletion strains, locus YML124C, strain tub3, stronger effect = lower value 0.995 | S. cerevisiae deletion strains, locus YMR058W, strain fet3, stronger effect = lower value 1.02 | S. cerevisiae deletion strains, locus YMR078C, strain ctf18, stronger effect = lower value 0.983 | S. cerevisiae deletion strains, locus YMR125W, strain sto1, stronger effect = lower value 1.01 | S. cerevisiae deletion strains, locus YMR129W, stronger effect = lower value 1.03 | S. cerevisiae deletion strains, locus YMR205C, strain PFK2, stronger effect = lower value 1.02 | S. cerevisiae deletion strains, locus YMR223W, strain ubp8, stronger effect = lower value 0.985 | S. cerevisiae deletion strains, locus YMR231W, strain pep5, stronger effect = lower value 1.01 | S. cerevisiae deletion strains, locus YMR263W, strain SAP30, stronger effect = lower value 0.977 | S. cerevisiae deletion strains, locus YMR307W, strain GAS1, stronger effect = lower value 0.971 | S. cerevisiae deletion strains, locus YNL067W, strain RPL9B, stronger effect = lower value 0.959 | S. cerevisiae deletion strains, locus YNL071W, strain lat1, stronger effect = lower value 0.978 | S. cerevisiae deletion strains, locus YNL153C, strain GIM3, stronger effect = lower value 0.966 | S. cerevisiae deletion strains, locus YNL183C, strain NPR1, stronger effect = lower value 0.909 | S. cerevisiae deletion strains, locus YNL209W, strain ssb2, stronger effect = lower value 1 | S. cerevisiae deletion strains, locus YNL233W, strain BNI4, stronger effect = lower value 0.958 | S. cerevisiae deletion strains, locus YNL248C, strain rpa49, stronger effect = lower value 1 | S. cerevisiae deletion strains, locus YNL250W, strain rad50, stronger effect = lower value 0.978 | S. cerevisiae deletion strains, locus YNL271C, strain bni1, stronger effect = lower value 0.998 | S. cerevisiae deletion strains, locus YNL298W, strain CLA4, stronger effect = lower value 0.982 | S. cerevisiae deletion strains, locus YNL307C, strain MCK1, stronger effect = lower value 0.983 | S. cerevisiae deletion strains, locus YNL322C, strain KRE1 (second series), stronger effect = lower value 1.02 | S. cerevisiae deletion strains, locus YNL322C, strain KRE1, stronger effect = lower value 0.994 | S. cerevisiae deletion strains, locus YNR049C, strain mso1, stronger effect = lower value 1.02 | S. cerevisiae deletion strains, locus YNR052C, strain pop2, stronger effect = lower value 0.981 | S. cerevisiae deletion strains, locus YOL012C, strain htz1 0.861 | S. cerevisiae deletion strains, locus YOL147C, strain pex11, stronger effect = lower value 0.985 | S. cerevisiae deletion strains, locus YOR001W, strain rrp6, stronger effect = lower value 1.04 | S. cerevisiae deletion strains, locus YOR061W, strain CKA2, stronger effect = lower value 1 | S. cerevisiae deletion strains, locus YOR069W, strain VPS5, stronger effect = lower value 0.987 | S. cerevisiae deletion strains, locus YOR070C, strain gyp1, stronger effect = lower value 1 | S. cerevisiae deletion strains, locus YOR080W, strain dia2, stronger effect = lower value 1.03 | S. cerevisiae deletion strains, locus YOR083W, strain WHI5, stronger effect = lower value 1.05 | S. cerevisiae deletion strains, locus YOR106W, strain vam3, stronger effect = lower value 1.03 | S. cerevisiae deletion strains, locus YOR136W, strain idh2, stronger effect = lower value 0.979 | S. cerevisiae deletion strains, locus YOR144C, strain elg1, stronger effect = lower value 0.987 | S. cerevisiae deletion strains, locus YOR184W, strain ser1, stronger effect = lower value 0.985 | S. cerevisiae deletion strains, locus YOR231W, strain MKK1, stronger effect = lower value 0.959 | S. cerevisiae deletion strains, locus YOR265W, strain rbl2, stronger effect = lower value 1.01 | S. cerevisiae deletion strains, locus YOR270C, strain vph1, stronger effect = lower value 1.05 | S. cerevisiae deletion strains, locus YOR290C, strain snf2, stronger effect = lower value 1.01 | S. cerevisiae deletion strains, locus YOR316C, strain cot1, stronger effect = lower value 0.973 | S. cerevisiae deletion strains, locus YPL051W, strain arl3, stronger effect = lower value 1.02 | S. cerevisiae deletion strains, locus YPL078C, strain atp4, stronger effect = lower value 1.06 | S. cerevisiae deletion strains, locus YPL106C, strain sse1, stronger effect = lower value 0.973 | S. cerevisiae deletion strains, locus YPL240C, strain hsp82, stronger effect = lower value 1.01 | S. cerevisiae deletion strains, locus YPL256C, strain CLN2, stronger effect = lower value 0.935 | S. cerevisiae deletion strains, locus YPR119W, strain clb2, stronger effect = lower value 0.98 | S. cerevisiae deletion strains, locus YPR141C, strain kar3, stronger effect = lower value 0.973 | S. cerevisiae deletion strains, locus YPR163C, strain tif3, stronger effect = lower value 0.982 | S. cerevisiae deletion strains, locus YPR167C, strain met16, stronger effect = lower value 0.989 | S. cerevisiae deletion strains, strain wtn01, stronger effect = lower value 0.967 | S. cerevisiae strains, strain wild type, stronger effect = lower value 0.992

— PubChem BioAssay AID1159580 (chemical genetic matrix, 2015)
